Our source for the Potency values is PubChem BioAssay AID1745849 (National Center for Advancing Translational Sciences (NCATS), 2022).

The campaign covered roughly 2,100 compounds. About 320 (15%) were called active. About 52% were inconclusive and are not listed. Calls come from the whole dose curve; as a rule, active = well fitted cell-killing curve with a large enough effect; inconclusive = small, poorly fitted or top-dose-only effect, or effect the other way; inactive = flat fitted curve, though single readings scatter. The list shows a part of the results. A call without a number means that no potency is given here.
Potency is the fitted concentration of half-maximal effect.

This experiment in a line: Viability Counterscreen for CMV-Luciferase Assay of Inhibitors of ATXN expression. Note: nearly all actives have a fitted effect of over 55% in size. The settings on record: HEK-293 CMV-luciferase cells viability, protease fluorescence, 24 h. An outline of the steps: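 Compounds are tested in a dilution series on HEK-293 cells carrying the CMV-driven luciferase. After a 24 hr incubation, a protease substrate (25 uM final, 30 min) gives the viability fluorescence, and SteadyGlo gives the reporter luminescence.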
Consider `CCCCNC(=O)C1(C)CCCCN1Cc1ccccc1-c1ccccc1` (configuration not stated), for which the Potency entry is “inactive”. As for `Cn1c(CO)c(-c2ccccc2)c2cc([N+](=O)[O-])ccc21`, the entry is “inactive”. With `CCn1cc(C(=O)NCCCN2CCCC(C)C2)c(=O)c2cc(S(=O)(=O)N3CCc4ccccc4C3)ccc21` (configuration not stated) the entry was “inactive”. As to `COc1cc(Br)cc(/C=N/NC(=O)Cc2ccc(C(F)(F)F)cc2[N+](=O)[O-])c1O`, the Potency result was “inactive”. In the case of `O=C(c1ccoc1)N1CCN(c2cc(-c3ccco3)nc3cc(-c4ccccc4)nn23)CC1`, the Potency result is “inactive”.

As for `Cc1cccc(OCCn2cc(/C=N/NC(=O)c3ccncc3)c3ccccc32)c1`, the Potency entry was “inactive”. Consider `Cn1c(SCC(=O)N/N=C/c2ccc([N+](=O)[O-])s2)nnc1-c1ccc(Cl)cc1`, for which the Potency was 10 µM (active). As for `O=C(N/N=C/c1ccccc1O)C1CCCC1`, the entry is “inactive”. As for `CC[C@]12c3[nH]c4ccc(Cl)cc4c3CCN1C(=O)[C@@H](CC(=O)NCC13CC4CC(CC(C4)C1)C3)C[C@@H]2C(=O)N1CCN(C(=O)C2CC2)CC1`, the figure is 22.4 µM (active); as for `Cc1c(C(=O)N2c3ccccc3Sc3ccccc32)cccc1[N+](=O)[O-]`, “inactive”.

For `COc1cc(C#Cc2c(-c3cncn3C)n(C)c3ccc(-c4cnc(N5CCOCC5)nc4)cc23)cc(OC)c1`, the Potency result is “inactive”. With `COc1ccc2c(c1)CC(N1CCN(C)CC1)c1cc(OC)ccc1S2` (configuration not stated) the figure was 28.2 µM (active); with `COC(=O)c1ccc(C(=O)Nc2cc(Cl)ccc2Cl)cc1NC(=O)c1ccc(N(C)C)cc1`, “inactive”. With `O=C(NN=C(c1ccccc1)c1ccccn1)c1ccccc1` the figure was 3.16 µM (active); with `N#Cc1cc2cc3c(cc2nc1SCC(=O)N1CCOCC1)OCCO3`, “inactive”; with `Cc1ccc(NC(=O)CCC(=O)c2cc(C)sc2C)nc1`, “inactive”.

Regarding `Cc1ccc2cc(C#N)c(N3CCN(C(=O)c4ccccc4)CC3)nc2c1`, the Potency entry is “inactive”. As for `COc1ccccc1C(=O)NNC(=O)c1nn(Cc2ccccc2)c(=O)c2ccccc12`, the Potency is 22.4 µM (active).

As to `O=C(c1ccco1)N1CCN(c2ncnc3scc(-c4cccs4)c23)CC1`, the Potency result was “inactive”. With `O=C(N/N=C/c1cc([N+](=O)[O-])ccc1O)c1cccc2cc[nH]c12` the figure was 7.94 µM (active). Regarding `CN1C/C(=C/c2cccnc2)C(=O)/C(=C/c2cccnc2)C1`, the Potency entry was “inactive”. As for `O=C(NNc1ccnc2cc(Cl)ccc12)C1CCCCC1`, the entry is “inactive”; as for `Cc1ccc2nc(-c3ccccc3)nn2c1`, “inactive”.

On to `O=S(=O)(Nc1cccc2cccnc12)c1ccccc1`, for which the Potency entry was “inactive”.

In the case of `CCn1c(-c2ccc(C)cc2)nn(CC(=O)NCCc2ccccc2)c1=S`, the Potency result is “inactive”. As for `Cc1ccc(S(=O)(=O)Nc2cccc3cccnc23)cc1`, the entry is “inactive”; as for `O=c1nc(N/N=C/c2ccccn2)cn[nH]1`, 7.94 µM (active); as for `CC(=O)NC(C)c1cc(Cl)c2cccnc2c1O` (configuration not stated), “inactive”. As to `Brc1cnc2nc(SCc3nc4ccccc4[nH]3)[nH]c2c1`, the Potency entry is “inactive”.

Regarding `COc1ccc(S(=O)(=O)N(C)C)cc1NC(=O)C1CCN(c2ncnc3sc(C)c(C)c23)CC1`, the Potency entry was “inactive”. For the compound `Cc1ccc2c(Cl)cc(Cl)c(O)c2n1`, the Potency entry is “inactive”. With `CCN(CC)CCNC1=NCCn2c1cc1cc(OC)ccc12` the entry was “inactive”; with `O=C(NC(=S)NCc1nc2ccccc2[nH]1)c1ccc(F)cc1`, “inactive”. With `Oc1ccc(Cl)c2cccnc12` the entry was “inactive”; with `COc1cc(OC)c(C(=O)C=Cc2ccc(OC)c(OC)c2)c(OC)c1`, 20 µM (active). For `O=C(N/N=C/c1ccc([N+](=O)[O-])o1)c1ccc2c(c1)OCO2`, the Potency was 17.8 µM (active). On to `Nc1ccn([C@@H]2O[C@H](CO)[C@@H](O)[C@@H]2O)c(=O)n1`, for which the Potency result was “inactive”. For the compound `CCN(CC)CCC(c1ccc2c(c1)OCO2)c1c(OC)cc(OC)c2c(-c3ccccc3)cc(=O)oc12` (configuration not stated), the Potency was 17.8 µM (active).

`O=C(Nc1ccccc1NC(=O)NC1CCCCC1)NC1CCCCC1`: the Potency is 20 µM (active).

In the case of `OC(c1ccccc1)(c1nc(-c2cc3ccccc3o2)cs1)C(F)(F)F` (configuration not stated), the Potency result was “inactive”. As to `CN(C)c1cc[n+](CC(=O)c2ccc(-c3ccccc3)cc2)cc1`, the Potency entry was “inactive”. As for `Cc1c(N=C2C=CC(=O)c3ccccc32)c(=O)n(-c2ccccc2)n1C`, the figure is 28.2 µM (active); as for `O=C(Nc1ccc(Cl)cc1)Nc1nc(-c2sccc2Br)cs1`, 10 µM (active). With `Cc1ccc(C)c(S(=O)(=O)N2CCN(c3ncnc4sccc34)CC2)c1` the entry was “inactive”. Take `O=C(CSc1n[nH]c(-c2ccccn2)n1)Nc1cccc(Cl)c1`: the Potency is 10 µM (active).

As for `O=C(CCN1C(=O)C2CC=CCC2C1=O)Nc1nc(-c2ccc(F)c(F)c2)cs1` (configuration not stated), the Potency result is “inactive”. Take `O=c1cc(-c2c(F)c(F)c(F)c(F)c2F)oc2ccccc12`: the Potency entry is “inactive”. On to `CN(C)CCNC(=O)c1cccc(-c2cnc3c(NC=O)cc(-c4cccc(C(F)(F)F)c4)cn23)c1`, for which the Potency was 22.4 µM (active). With `O=c1cc(-c2ccncc2)oc2c1ccc1ccccc12` the entry was “inactive”; with `COC(=O)C1=C(C)N(c2ccc(Cl)c(Cl)c2)C(=O)C1`, “inactive”; with `Cc1cc(OCC(=O)NC(C)c2ccccc2)ccc1[N+](=O)[O-]` (configuration not stated), “inactive”. For `O=c1c2ccc(Cl)cc2nc(-c2cccc(C(F)(F)F)c2)n1O`, the Potency is 10 µM (active). For `O=C(CC1Sc2ccccc2NC1=O)NNc1cccc(Cl)c1Cl` (configuration not stated), the Potency entry is “inactive”. Take `COCC(C)n1c(C)cc(C(=O)COC(=O)c2cccn2C)c1C` (configuration not stated): the Potency entry was “inactive”. `O=C(Cn1cnc([N+](=O)[O-])c1)Nc1cc(Oc2ccc(Cl)cc2Cl)cc([N+](=O)[O-])c1`: the Potency result was “inactive”. For `O=C(c1cc(COc2cccc(C(F)(F)F)c2)on1)N1CCC(c2ccncc2)CC1`, the Potency result is “inactive”.

For `CCOC(=O)c1c(-n2cccc2)sc2c1CCCC2=O`, the Potency result was “inactive”. With `Cc1cc(C(=O)N/N=C/c2cc(Br)ccc2OC(=O)c2ccccc2)n[nH]1` the entry was “inactive”; with `Cn1c(=O)c2c(nc(CN3CCN(Cc4ccccc4)CC3)n2Cc2ccc(Cl)cc2)n(C)c1=O`, 25.1 µM (active). As to `Cc1ccc(S(=O)(=O)c2c(N)n(CC3CCOC3)c3nc4ccccc4nc23)cc1` (configuration not stated), the Potency result was “inactive”. As for `CC(Oc1ccc(F)cc1)C(=O)Nc1nc(-c2ccccn2)cs1` (configuration not stated), the figure is 7.94 µM (active); as for `CCOC(=O)c1c(NC(=O)COC(=O)Cn2cnc3ccccc32)sc(C)c1C`, “inactive”.

Take `O=C(Nc1cccc2cccnc12)c1csc(COCCO)n1`: the Potency result was “inactive”. With `NC(=O)c1cccc(-c2ccnc3c2CC(C(=O)Nc2cccc(C(F)(F)F)c2)O3)c1` (configuration not stated) the entry was “inactive”. As for `CC1CCN(C(=O)c2cc3nc(-c4ccccc4)cc(-c4ccccc4)n3n2)CC1`, the entry is “inactive”. With `CCN(CCCn1c(=S)[nH]c2ccc(N3CCOCC3)cc2c1=O)c1ccccc1`, the Potency entry is “inactive”.

Turning to `CC(C)N(Cc1ccccc1)C(=O)/C=C/c1ccccc1[N+](=O)[O-]`, the Potency result was “inactive”.

Turning to `O=C(CSc1nnc(-c2ccccc2)o1)Nc1ccccc1F`, the Potency result was “inactive”. As for `Cc1cc(Nc2cccc([N+](=O)[O-])c2)n2c(nc3ccccc32)c1C#N`, the figure is 3.55 µM (active); as for `Cc1ccc(/C=C2/SC(=S)N(CCCC(=O)Nc3cc([N+](=O)[O-])ccc3O)C2=O)cc1`, 25.1 µM (active); as for `NC(=O)c1cccc(Nc2nc(C(N)Cc3ccc(C(F)(F)F)cc3)cs2)n1` (configuration not stated), “inactive”. As for `CN(C)CCNC(=O)c1cccc(-c2cnc3c(NC=O)cc(-c4cccs4)cn23)c1`, the entry is “inactive”. As for `CC1(C)Cc2c(c(N3CCOCC3)nc3sc4c(NN)ncnc4c23)CS1`, the entry is “inactive”; as for `COc1ccc2nc(C)cc(SCC(=O)N/N=C/c3ccc(O)cc3O)c2c1`, 7.94 µM (active); as for `NC(=S)n1[nH]c(-c2ccc([N+](=O)[O-])cc2)c(N=Nc2cccc(Cl)c2)c1=O`, 14.1 µM (active). In the case of `Cc1ccccc1Oc1cc(NC(=O)CCCn2nc(C)c([N+](=O)[O-])c2C)cc([N+](=O)[O-])c1`, the Potency result was “inactive”. As for `Cc1ccc2nc3cc([N+](=O)[O-])cc([N+](=O)[O-])c3cc2c1`, the figure is 11.2 µM (active); as for `OC1(c2ccc(Br)cc2)CCNCC1`, “inactive”; as for `CC1(C(=O)NCc2cccc(C(F)(F)F)c2)CCN1Cc1ccc(-c2ccccc2)o1` (configuration not stated), “inactive”. In the case of `CCn1c(C)cc(C(=O)CN2C(=O)c3ccccc3S2(=O)=O)c1C`, the Potency entry is “inactive”. Consider `Cc1cc(Cl)c(C(=O)Nc2cccc(C(F)(F)F)c2)c(C)n1`, for which the Potency result was “inactive”.

Consider `CN1CCN(c2nc(Nc3ccc(F)cc3)nc(Nc3ccc(F)cc3)n2)CC1`, for which the Potency entry is “inactive”. In the case of `CC1(C)Cc2c(ccc3ccccc23)C2=C(C(=O)N3CCCC3)C(=O)C(=O)N21`, the Potency result was “inactive”. With `OCC1(CCOc2ccccc2)CCN(CC2=Cc3cc(Cl)ccc3OC2)CC1` the entry was “inactive”; with `COc1cccc(/C=N/NC(=O)c2cc(-c3ccccn3)nc3ccccc23)c1O`, 2.82 µM (active).

Take `Clc1ccccc1C(c1ccccc1)(c1ccccc1)n1ccnc1`: the Potency result is “inactive”. With `COc1ccc(CNC(=O)CSc2nc(-c3ccccc3)cc(-c3cccs3)c2C#N)cc1` the entry was “inactive”. Turning to `NC(Cc1ccc(C(F)(F)F)cc1)c1csc(Nc2nccc(C(F)(F)F)n2)n1` (configuration not stated), the Potency result was “inactive”. For the compound `O=C(Cc1ccccc1)N/N=C/c1cc(Br)cc(Br)c1O`, the Potency entry was “inactive”. With `COc1cccc(CN2CCC2(C)C(=O)Nc2cccc3cccnc23)c1OC` (configuration not stated) the entry was “inactive”; with `CCN1CCS/C1=C\C=C\C1=[N+](CC)CCS1`, 15.8 µM (active); with `CCN(CC)S(=O)(=O)c1ccc(C)c(NC(=S)N2CCN(c3ccccn3)CC2)c1`, “inactive”. Consider `CC(=O)N1c2ccc(S(=O)(=O)N3CCC(C(=O)N4CCN(c5ccc(Cl)cc5)CC4)CC3)cc2CC1C` (configuration not stated), for which the Potency result was “inactive”.

With `CCn1c(C)nc2cc(C(=O)N/N=C(\C)c3ccc(OC)cc3O)ccc21`, the Potency entry was “inactive”. As for `C=CCN(C(=O)CSc1nc2c(sc3ccccc32)c(=O)n1CCN(CC)CC)c1ccccc1`, the figure is 20 µM (active); as for `CC(Nc1ccccc1CO)C(=O)Nc1cccc(Cl)c1Cl` (configuration not stated), “inactive”. With `CC(=O)NC(c1cccc([N+](=O)[O-])c1)c1ccc2cccnc2c1O` (configuration not stated) the figure was 1.58 µM (active); with `COc1cc(Br)cc(/C=N/NC(=O)Cc2ccccc2)c1O`, “inactive”; with `COc1ccc2nc(NC(=O)C3CCN(S(=O)(=O)c4cccs4)CC3)sc2c1`, “inactive”. With `CN1CCN(c2ccc(-c3cc(NC=O)c4ncc(-c5ccc(F)c(Cl)c5)n4c3)cc2)CC1`, the Potency entry is “inactive”. As for `CCCCOc1ccc(NC2=NC3(CCCC3)N=C(N)N2)cc1`, the entry is “inactive”; as for `CCOc1ccccc1C(=O)Nc1ccc2nc(N3CCN(c4ncccn4)CC3)cc(C)c2c1`, “inactive”.
